Compound activity as filed in PubChem BioAssay.
Compounds with a hit are over-represented: about 13% of the library has one in this group of screens.
OTUD3 block: inhibitors of human OTUD3 deubiquitinase; OTU domain-containing protein 3 (Homo sapiens), Q5T2D3; purified OTUD3, Ub-rhodamine fluorescence, 2 h; inhibition, % at 25 µM; actives 0.7% (n = 47,000)
USP17 block: inhibitors of human USP17 deubiquitinase; Ubiquitin carboxyl-terminal hydrolase 17-like protein 5 (Homo sapiens), A8MUK1; purified USP17, Ub-rhodamine cleavage fluorescence, 3 h; inhibition, % at 50 µM; actives 6.5% (n = 47,000); AID 1645855, 2021
Target sequence (A8MUK1 whole entry, looked up): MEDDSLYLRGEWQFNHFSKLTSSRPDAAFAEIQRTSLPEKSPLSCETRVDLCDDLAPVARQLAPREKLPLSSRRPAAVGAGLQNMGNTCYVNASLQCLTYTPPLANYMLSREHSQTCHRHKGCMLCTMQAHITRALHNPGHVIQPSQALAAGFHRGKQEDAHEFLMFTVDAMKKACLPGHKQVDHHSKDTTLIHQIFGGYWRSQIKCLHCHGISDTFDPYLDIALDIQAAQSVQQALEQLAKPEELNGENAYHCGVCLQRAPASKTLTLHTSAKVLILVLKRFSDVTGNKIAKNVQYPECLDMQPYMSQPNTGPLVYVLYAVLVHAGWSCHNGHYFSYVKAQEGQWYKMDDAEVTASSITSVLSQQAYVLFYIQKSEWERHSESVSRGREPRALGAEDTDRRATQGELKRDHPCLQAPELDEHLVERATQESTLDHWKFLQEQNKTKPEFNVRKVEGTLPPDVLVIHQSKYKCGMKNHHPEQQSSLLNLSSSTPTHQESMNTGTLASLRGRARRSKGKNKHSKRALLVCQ
USP28 inh: inhibitors of human USP28 deubiquitinase; actives 3% (n = 47,000); Ubiquitin carboxyl-terminal hydrolase 28 (Homo sapiens), Q96RU2; inhibition, % at 25 µM; AID 1645857, 2021; purified USP28, Ub-rhodamine cleavage fluorescence, 30 min
USP30 inh: inhibitors of human USP30 deubiquitinase; inhibition, % at 25 µM; actives 5.3% (n = 47,000); AID 1645860, 2021; purified USP30, Ub-rhodamine cleavage fluorescence; Ubiquitin carboxyl-terminal hydrolase 30 (Homo sapiens), Q70CQ3
USP8 block: inhibitors of human USP8 deubiquitinase; inhibition, % at 20 µM; actives 4.2% (n = 47,000); AID 1645853, 2021; purified USP8, Ub-rhodamine cleavage fluorescence, 30 min
An asterisk follows results filed as active; . = no result given. Cut-off read from the data, not from the text of the source: active = inhibition above about 30%; inactive = the rest.

SMILES | OTUD3 block | USP17 block | USP28 inh | USP30 inh | USP8 block
O=C(Nc1ccc(Oc2ccccc2)cc1)c1c(F)cccc1Cl | 8.0 | -1.9 | 27.5 | 14.8 | -112.0
CC(C)(C)OC(=O)N[C@@H](Cc1ccccc1)C(=O)NCC1CCC(C(=O)NCCc2c[nH]c3ccccc23)CC1 (some centres not stated) | 0.3 | 44.2* | -11.4 | -11.6 | -5.3
O=C(O)CC(c1ccc2c(c1)OCO2)N1Cc2ccccc2C1=O (configuration not stated) | 5.6 | 4.8 | 11.4 | 11.7 | 2.7
Cc1nc2c(c(=O)c3ccccc3n2C)c(=O)n1Cc1ccco1 | 15.3 | 11.9 | 15.3 | -31.6 | -9.7
O=C1CC(c2ccco2)Cc2nc(N3CCc4ccccc43)ncc21 (configuration not stated) | 29.9 | 36.5* | 22.1 | -8.1 | 39.5*
COc1ccc(/C=C/C(=O)Nc2nc3n(n2)C(c2ccccc2)CC(=O)N3)cc1OC (configuration not stated) | 12.1 | 26.2 | 13.3 | 24.4 | 78.7*
Fc1ccc(CSc2ccc(-c3ccncc3)nn2)cc1 | -0.1 | 13.0 | 22.4 | 10.0 | 0.5
CC(C)c1ccc(NC(=O)C2C3C=CC4(O3)C2C(=O)N(CCCN(C)Cc2ccccc2)C4C(=O)NC2CCCCC2)cc1 (configuration not stated) | -5.4 | -12.5 | 5.9 | 1.3 | -37.7
O=[N+]([O-])c1cccc(-c2noc(CSc3ccccc3)n2)c1 | 15.6 | 6.0 | 66.9* | 23.6 | -22.1
Cc1cccc(Nc2nc(NCCCO)nc3c2cnn3C)c1 | -1.8 | -0.6 | 4.3 | 2.5 | 1.8
COc1ccc2[nH]c3c(N4CCN(C)CC4)ncnc3c2c1 | 2.1 | 3.1 | 1.5 | 16.3 | 3.9
COc1ccccc1NC(=O)N1CCC2(CC1)Nc1ccccc1-n1cccc12 | -2.1 | -12.2 | 1.6 | -15.7 | -132.3
COc1ccccc1NC(=O)Nc1ccc(NC(=O)c2ccccc2O)cc1 | -5.4 | 30.6* | 8.8 | 58.6* | 84.8*
CC(=O)c1ccc(NC(=O)C[n+]2cc(-c3ccc(Cl)cc3)n3c2CCC3)cc1 | 20.8 | 66.5* | 22.5 | 19.0 | -84.1
COc1cc(C2C3=C(CC(c4ccccc4)CC3=O)Nc3ccccc3N2C(=O)C2CC2)cc(OC)c1OC (configuration not stated) | 6.1 | 45.3* | 0.0 | 12.5 | 1.1
O=C(NCCc1nc2ccccc2n1CCCOc1ccccc1Cl)C1CCCCC1 | 33.2* | 82.7* | 23.9 | 79.1* | 74.3*
CC12CCc3occc3C1CCC13CC(CCC12)C(O)(CO)C3 (configuration not stated) | -17.1 | 8.1 | -12.6 | -15.0 | -30.8
COc1ccc(-c2nc(C)c(C(=O)NCCc3ccc(S(N)(=O)=O)cc3)s2)cc1 | 2.4 | 2.6 | 14.6 | 29.9 | 37.3*
Cn1c(=O)[nH]c2cc(-c3noc(C4CC(=O)N(c5ccccc5)C4)n3)ccc21 (configuration not stated) | -3.4 | 32.1* | -8.9 | -10.9 | -13.8
Cc1cccc(-n2c(Cc3cc(=O)[nH]c(=O)[nH]3)nnc2SCC(=O)NCc2ccccc2Cl)c1 | 4.9 | 6.4 | 10.2 | 30.9* | 7.2
CCN1CC[C@@]2(C(=O)N3CCCC3)CCN(C(=O)NCC(C)C)CC[C@@H]12 | 6.9 | -22.0 | 4.9 | 16.3 | 6.9
N=C1/C(=C/c2cn(Cc3ccc(F)cc3)c3ccccc23)C(=O)N=C2SC(Cc3ccccc3)=NN12 | -13.7 | . | -23.4 | -75.3 | 74.2*
COc1ccc(C(=O)N2c3ccccc3OCC2CC(=O)O)cc1 (configuration not stated) | 9.0 | 12.0 | 9.1 | 28.9 | 18.4
Cc1ccc(S(=O)(=O)n2nc(-c3ccccc3)nc2NCc2ccc(F)cc2)cc1 | 13.3 | 4.4 | 15.2 | 26.6 | 13.5
CO[C@H]1/C=C/[C@@](C)(O)/C=C/C(=O)O[C@H](C)C(C)C(O)C/C=C/1C (some centres not stated) | 8.1 | -0.4 | 2.2 | -4.4 | 1.4
SMILES | OTUD3 block | USP17 block | USP28 inh | USP30 inh | USP8 block
O=C(Nc1ccc(F)cc1)c1cccc(-c2nc(-c3ccccc3)no2)c1 | -2.1 | 4.5 | -6.1 | -5.7 | 7.1
CC1(C)CC(=O)c2cnc(NC(=O)c3ccco3)nc2C1 | 2.4 | 6.1 | -1.2 | 8.9 | 0.3
Cc1cccc2nc(-c3cccnc3)c(NC3CCCC3)n12 | 8.3 | 1.8 | 43.4* | 16.1 | -0.4
N#Cc1c(-c2ccc(Cl)cc2)cc(-c2cccc(Br)c2)[nH]c1=O | 28.3 | 13.2 | 9.9 | 22.6 | 51.7*
O=[N+]([O-])c1cc(S(=O)(=O)N2CCCCC2)ccc1Oc1cccc(F)c1 | 17.6 | 4.8 | 3.0 | 15.2 | -2.7
CCCCNc1ncnc2c1sc1nc(CCCC)c3c(c12)CC(C)(C)OC3 | 1.9 | 44.9* | -4.2 | 14.2 | 6.6
CCC1=C(c2ccc(C)cc2)S(=O)(=O)NC1=NCC(=O)NCc1cccc(C)c1 | 14.1 | 43.7* | 19.8 | 14.9 | -0.4
COc1ccccc1-c1cc2nc(NCCc3ccc(S(N)(=O)=O)cc3)ccn2n1 | -156.5 | -11.5 | -11.5 | -72.1 | -16.2
N#Cc1cccc(NC(=O)c2cc(C3CC3)n3nccc3n2)c1 | -21.0 | -21.5 | -20.9 | -33.2 | -9.7
CC1Oc2nc3ccccc3cc2CN(Cc2ccc(F)cc2)C1=O (configuration not stated) | 0.1 | -2.0 | -6.2 | -1.3 | 2.5
CCCc1nc2sc3c(NC4CCCCC4)ncnc3c2c2c1CCC2 | 5.4 | 11.6 | 74.8* | 23.0 | 11.6
Cc1ccc(NC(=O)Cc2nnc3c(-c4nc(C5CC5)no4)cccn23)cc1 | 17.7 | 52.0* | 28.8 | 36.1* | 97.2*
COc1ccc(CNCc2c(C(=O)O)c(C)n(-c3ccccc3)c2C)cc1 | -13.1 | -2.1 | -9.6 | -20.3 | -17.2
O=C(Nc1ccc2c(c1)CCC2)c1sc2cc(Cl)ccc2c1Cl | 7.6 | 15.9 | 12.4 | 29.9 | 29.2
CCOc1ccccc1CNC(=O)C1c2ccccc2C(=O)N(CC(C)C)C1c1cccs1 (configuration not stated) | 16.1 | 21.2 | 3.6 | 16.9 | 8.9
Cc1cccc(CNC(=O)Cn2cnc3c(c(C)c(C)n3-c3ccccc3)c2=O)c1 | 9.2 | 4.4 | 0.9 | 9.1 | 36.1*
CNc1cc(C2CCCN2C(=O)c2cc3c([nH]c2=O)CCCC3)ccn1 (configuration not stated) | -5.9 | -0.2 | -5.4 | -1.5 | 2.9
Cn1c2ccccc2c(=O)c2c(=O)n(Cc3ccco3)c(C3CCCCC3)nc21 | 8.1 | 8.3 | 6.6 | 20.6 | 30.5*
COCCCn1c(SCC(=O)Nc2ccccc2C(=O)OC)nc2ccccc2c1=O | 14.5 | 42.4* | 25.1 | 69.7* | 9.4
COc1ccc(/C=C/C(=O)Nc2nc3n(n2)C(c2ccccc2)CC(=O)N3)cc1 (configuration not stated) | 14.1 | 12.2 | 3.4 | 30.9* | 72.5*
CCCn1cnc2cc(-c3noc(CNC(=O)c4cccs4)n3)ccc21 | 5.7 | 5.5 | 9.2 | 23.2 | 33.0*
COc1ccc(COc2ncnc3cc(Cl)ccc23)cc1 | 2.9 | 11.6 | 48.5* | 14.0 | -32.8
